In the library only some 1.3% were active in any assay of this set; here they are far more common.
PrP UTR inh = inhibition of PrP 5' UTR reporter expression | cell-based PrP 5' UTR mRNA reporter, plate reader | inhibition, % (no concentration beside the values) | actives 0.35% (n = 340,000); in the data active = inhibition above about 52%; note: 0 = median of the neutral control wells
CCHF vOTU inh = CCHFV vOTU protease inhibitors, primary screen, biochemical, Pep-AMC substrate, fluorescence. actives 0.55% (n = 370,000). AID 651958, 2012. inhibition, % at 11.5 µM. Crimean-Congo hemorrhagic fever virus L polyprotein viral ovarian tumor (vOTU) protease …; in the data active = inhibition above about 30%; note: 0% = vehicle wells with enzyme and 100% = no enzyme wells
SARS 3CLpro inh = SARS-CoV 3CLpro protease inhibitors, primary screen, biochemical, quenched FRET; Replicase polyprotein 1ab (Severe acute respiratory syndrome coronavirus), P0C6X7; recombinant SARS-CoV 3CLpro, quenched FRET peptide cleavage; inhibition, % at 6 µM; actives 0.14% (n = 290,000); in the data active = inhibition above about 12%
PrPC surface inh = inhibitors of human cell surface prion protein PrPC, primary screen, cell-based, TR-FRET; TR-FRET read-out; inhibition, % at 13.8 µM; actives 0.43% (n = 370,000); in the data active = inhibition above about 24%; note: 0% = median of the test wells and 100% = reference compound wells
PrP UTR cherry = prion 5' UTR mRNA inhibition, cherry-pick retest; shares compounds with PrP UTR inh; actives 48% (n = 1,100); cell-based prion protein 5' UTR reporter, plate reader; inhibition, % at 2.5 µM; in the data active = inhibition above about 54%; inconclusive = no clear call, values can overlap the other calls
The depositor's hits bear a star.

What do the screens show for `O=C(Cn1cncn1)NCc1cccc2ccccc12`?
PrP UTR inh: -14; CCHF vOTU inh: -7; SARS 3CLpro inh: 5; PrPC surface inh: 3

Results for CCCS(=O)(=O)c1cnc(C2COc3ccccc3O2)nc1N (stereo unspecified) ?
PrP UTR inh: 86*; CCHF vOTU inh: -8; SARS 3CLpro inh: 3; PrPC surface inh: -3; PrP UTR cherry: 83*

Results for CN(C)c1ccc(CCc2ccc(N)cc2)cc1 ?
PrP UTR inh: 57*; CCHF vOTU inh: -10; PrPC surface inh: 13; PrP UTR cherry: 53*

Results for CCCCN(C(=O)c1ccc(Cl)cc1)C1CC2CCC(C1)N2C (stereo unspecified) ?
PrP UTR inh: 72*; CCHF vOTU inh: -1; SARS 3CLpro inh: 1; PrPC surface inh: -1; PrP UTR cherry: -14

How did CCCOC1CCCN(C(=O)c2cc(COc3c(F)cccc3F)on2)C1 (stereo unspecified) do in these assays?
PrP UTR inh: -45; CCHF vOTU inh: 14; SARS 3CLpro inh: 5; PrPC surface inh: 2

Results for Cc1ccc(NC(=S)NC(=O)c2sc3ccccc3c2Cl)c(C(=O)O)c1 ?
SARS 3CLpro inh: 2

Results for CS(=O)(=O)N1CCN(c2ncnc3c2cnn3-c2ccccc2)CC1 ?
PrP UTR inh: 55*; CCHF vOTU inh: -15; SARS 3CLpro inh: 5; PrPC surface inh: 0; PrP UTR cherry: -28

Results for COc1ccc(NC(=O)Nc2ccc3c(c2)C(=O)N([C@H](C)CO)C[C@H](C)[C@@H](CN(C)Cc2ccc(Cl)c(Cl)c2)OCCCC[C@@H](C)O3)cc1 ?
CCHF vOTU inh: 18; PrPC surface inh: 1

Results for Cc1cc(NC(=O)CSc2nnc(-c3ccco3)n2C)no1 ?
PrP UTR inh: 88*; CCHF vOTU inh: 8; PrPC surface inh: -5; PrP UTR cherry: 7

How did COc1ccc(OC)c(C2C=C(c3ccc(C)c(C)c3)Nc3nnnn32)c1 (stereo unspecified) do in these assays?
PrP UTR inh: 69*; CCHF vOTU inh: 10; PrPC surface inh: 2; PrP UTR cherry: 3

What do the screens show for `CN(CC(=O)Nc1ccccc1Cl)C(=O)COC(=O)c1cccs1`?
PrP UTR inh: 7; CCHF vOTU inh: -14; PrPC surface inh: 8

What do the screens show for `Cc1ccc(-n2ncc3c(NNC(=O)c4ccco4)ncnc32)c(C)c1`?
PrP UTR inh: -26; CCHF vOTU inh: -1; SARS 3CLpro inh: 2; PrPC surface inh: 1

How did COc1ccc(C2/C(=C(\O)c3ccc4c(c3)OCCO4)C(=O)C(=O)N2Cc2cccnc2)cc1 (stereo unspecified) do in these assays?
PrP UTR inh: -6; CCHF vOTU inh: 13; SARS 3CLpro inh: 2; PrPC surface inh: 0

Results for Cc1nc2ccccn2c1C(=O)NC1CCCc2ccccc21 (stereo unspecified) ?
PrP UTR inh: 60*; CCHF vOTU inh: 0; SARS 3CLpro inh: 2; PrPC surface inh: 12; PrP UTR cherry: inconclusive

What do the screens show for `COc1ccc(SCC(=O)c2cc(C)c(OC(=S)N(C)C)c(C)c2)cc1`?
PrP UTR inh: -36; CCHF vOTU inh: 9; SARS 3CLpro inh: 4; PrPC surface inh: 10

Results for O=C(Nc1cccnc1)OC1CCCCC1 ?
PrP UTR inh: 75*; CCHF vOTU inh: -17; SARS 3CLpro inh: -4; PrPC surface inh: 3; PrP UTR cherry: -36

How did Cc1cc(SCC(=O)NC2CCCCC2)nc2ccccc12 do in these assays?
PrP UTR inh: -3; CCHF vOTU inh: -5; SARS 3CLpro inh: 7; PrPC surface inh: 21

Results for O=C(C[n+]1ccccc1)N1c2ccccc2Sc2ccccc21 ?
PrP UTR inh: -4; CCHF vOTU inh: 1; SARS 3CLpro inh: -7; PrPC surface inh: 9

How did N#Cc1c(NC(=O)CSc2ncn[nH]2)sc2c1CCCCC2 do in these assays?
PrP UTR inh: 74*; CCHF vOTU inh: -7; SARS 3CLpro inh: 0; PrPC surface inh: 7; PrP UTR cherry: 77*

How did COc1ccc(OCCN2CCC(C(=O)NC(c3ccc(F)cc3)c3ccc4ccccc4n3)CC2)cc1 (stereo unspecified) do in these assays?
CCHF vOTU inh: -4; PrPC surface inh: -11

How did O=C(COc1ccccc1Cl)Nc1ccc(CN2CCCCC2)cc1 do in these assays?
PrP UTR inh: 66*; CCHF vOTU inh: 1; SARS 3CLpro inh: -2; PrPC surface inh: -2; PrP UTR cherry: -24

Results for CCSC(=O)N=Nc1ccc(O)cc1 ?
PrP UTR inh: 56*; CCHF vOTU inh: -10; PrPC surface inh: -11; PrP UTR cherry: 1

Results for COc1ccc(NC(=S)NCc2cccs2)cc1 ?
PrP UTR inh: 75*; CCHF vOTU inh: 5; SARS 3CLpro inh: 0; PrPC surface inh: -4; PrP UTR cherry: -12

What do the screens show for `CC(=O)c1sc2c(c1OC(=O)c1ccc(Cl)cc1Cl)c(=O)n(-c1ccccc1)c(=S)n2-c1ccccc1`?
PrP UTR inh: 76*; CCHF vOTU inh: 9; SARS 3CLpro inh: 2; PrPC surface inh: 20; PrP UTR cherry: 62*

Results for O=C1c2ccccc2-c2onc3ccc(N4CCCC4)c1c23 ?
PrP UTR inh: -12; CCHF vOTU inh: 15; SARS 3CLpro inh: -3; PrPC surface inh: -97

How did CCOc1ccc(NC(=O)CC(C)S(=O)(=O)c2ccc3c(c2)NC(=O)CO3)cc1 (stereo unspecified) do in these assays?
PrP UTR inh: -25; CCHF vOTU inh: 8; SARS 3CLpro inh: 4; PrPC surface inh: -1

Results for Cc1ccc([N+](=O)[O-])c(OCCN2C(=O)NC(C)(C)C2=O)c1 ?
PrP UTR inh: 53*; CCHF vOTU inh: -4; SARS 3CLpro inh: -1; PrPC surface inh: -8; PrP UTR cherry: -18

How did CN1CCN(c2cc(N3CCN(C(=O)c4ccco4)CC3)c3c4c(onc24)-c2ccccc2C3=O)CC1 do in these assays?
PrP UTR inh: -36; SARS 3CLpro inh: -5

Results for CC[C@@H]1C(c2ccccc2)=NN(c2ccccc2)[C@H]1C(=O)N1CCOC1=O ?
PrP UTR inh: 62*; CCHF vOTU inh: 22; PrPC surface inh: 11; PrP UTR cherry: -36

How did O=C(N[C@@H]1CCC(=O)N(CC[C@H](Sc2ccc(Br)cc2)c2ccccc2)CC1)OCc1ccccc1 do in these assays?
PrP UTR inh: -20; CCHF vOTU inh: -2; PrPC surface inh: 0

What do the screens show for `COc1ccc(CCNC(=O)Cn2cnc3sc(C)c(-c4ccc(F)cc4)c3c2=O)cc1OC`?
PrP UTR inh: 73*; CCHF vOTU inh: 2; SARS 3CLpro inh: 3; PrPC surface inh: 1; PrP UTR cherry: inconclusive

What do the screens show for `CC(C)C(C(=O)NCc1ccco1)N(CC1CCCO1)C(=O)CNS(=O)(=O)c1ccccc1` (stereo unspecified)?
PrP UTR inh: 68*; CCHF vOTU inh: -10; SARS 3CLpro inh: 5; PrPC surface inh: 8; PrP UTR cherry: -9

Results for CC(C)(Oc1ccc(Cl)cc1)C(=O)OCn1nnc2ccccc2c1=O ?
PrP UTR inh: -14; CCHF vOTU inh: 3; SARS 3CLpro inh: -1; PrPC surface inh: 2

What do the screens show for `CC1CCN(c2ccc(-c3cccc(NC(=O)C(F)(F)F)c3)nn2)CC1`?
PrP UTR inh: 83*; CCHF vOTU inh: 18; SARS 3CLpro inh: 3; PrPC surface inh: 2; PrP UTR cherry: 86*

What do the screens show for `Cc1cc2nn(-c3cccc4ccccc34)nc2cc1N`?
PrP UTR inh: -37; CCHF vOTU inh: -22; SARS 3CLpro inh: 3; PrPC surface inh: 1

How did COc1ccccc1C(=O)N1CCCC1(C#N)c1ccccc1 (stereo unspecified) do in these assays?
PrP UTR inh: 83*; CCHF vOTU inh: -4; SARS 3CLpro inh: -5; PrPC surface inh: -7; PrP UTR cherry: -10

Screening data from PubChem BioAssay.
